# Screening data: PubChem, National Center for Advancing Translational Sciences (NCATS)
# IP6K1 inh – inhibitors of human IP6K1; Q92551; IP6K1 kinase, ADP-Glo luminescence, 2 h; active compounds read low; activity change, % (series mostly up to about 58 µM); 140,000 tested, 0.81% active; in the data active = activity change below about -25%; also: % is scaled to controls: 0 for no effect and ±100 for the full control effect
#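 ADP-Glo luminescence measures ADP made by human IP6K1 during a 2 h RT reaction with ATP/IP6 (mix at 1.3 mM/130 uM); top library doses 57.5 and 19.1 uM final.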
# KDM5B inhibitor – KDM5B demethylase inhibition. KDM5B demethylase, FDH-coupled NADH fluorescence (FDH is formaldehyde dehydrogenase). Potency, µM (highest dose often 57.7 µM), usual class: inhibitors. Q9UGL1. 220,000 tested, 2.6% active; also: potency is read from the fitted curve at half-maximal effect; 0% is about no effect; nearly all actives have a fitted effect of over 70% in size
#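 Inhibition is measured as reduced NADH fluorescence generation from FDH coupling to formaldehyde release. Truncated KDM5BΔAP at 200 nM final acts on H3K4me3 peptide (12.5 µM in substrate mix) in pH 7.5 HEPES buffer with Tween-20, 30 min, room temperature.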
# IP6K1 inh cnf – confirmation of human IP6K1 inhibitors; 1,200 tested, 13% active; recombinant IP6K1 kinase, ADP-Glo luminescence, 2 h; AID 1645852; shares compounds with IP6K1 inh; Potency, µM (doses to about 49 µM), without a hit: at the top dose activity change, negative = inhibition, hits mostly inhibitors; also: potency is read from the fitted curve at half-maximal effect; % is scaled to controls: 0 for no effect and ±100 for the full control effect; nearly all actives have a fitted effect of over 65% in size
# The depositor's hits bear a star; i = inactive; u = inconclusive; x = no result given; ! = a repeat was not active. In the library only some 2.8% were active in any assay of this set; here they are far more common. Unless noted, calls follow the shape of the dose curve; as a rule, active = well fitted inhibition curve with a large enough effect; inconclusive = small, poorly fitted or top-dose-only effect; inactive = no such curve, though single readings can be large or run the other way.
SMILES,IP6K1 inh,KDM5B inhibitor,IP6K1 inh cnf
O=C(Nc1ccccc1)NC1CCN(Cc2cccc(-c3cccs3)c2)CC1,15.8,x,x
Cc1onc(-c2ccccc2Cl)c1C(=O)Nc1cccc(C(=O)NC2CC2)c1,x,i,x
COc1ccc(Nc2cc(C(=O)NCc3ccccc3)c3ccccc3n2)cc1,-44.2*,i,-10.3%
O=C(NCCNC(=O)c1cccnc1)c1ccc(-c2cccc(C(F)(F)F)c2)cc1,-2.0,x,x
COc1cccc(CNC(=O)c2nn(C)c3c2CSc2ccccc2-3)c1,-32.3*,u,u
Cc1nn(C)cc1CN(C)Cc1cn(C)nc1-c1ccc(C2CCCCC2)cc1,-13.8,i,x
CCOc1ccc(NC(=O)c2cc(-c3ccc[nH]3)n[nH]2)cc1,15.1,i,-4.0%
COc1ccc(CNC(=O)c2cc(Nc3ccccc3C)nc3ccccc23)cc1,-0.4,i,x
O=C1COc2ccc(-c3ccoc3)nc2CN1Cc1ccc(C(F)(F)F)cc1,-28.7*,35.5µM*,u
COc1ccccc1-c1ccc(C(=O)N2CCC(NC(=O)NC3CCCC3)CC2)cc1,-3.8,x,x
CNC(=O)c1cc(C2CC2)nc2onc(C3CCCN3C(=O)Nc3ccc(C)c(F)c3)c12 (configuration not stated),1.4,x,x
COc1ccc(C(=O)N2CCC3(CC2)NC(=O)N(c2cccc(F)c2)N3)cc1OC,7.4,i,x
Cc1ccc(OCCCCn2cnc3ccccc32)cc1,-32.8*,u,u
O=C(C1CCN([S+](=O)([O-])c2cccc(C(F)(F)F)c2)CC1)N1CCC(N2CCOC2=O)CC1,-4.2,x,x
COc1cccc(Cn2cc(S(=O)(=O)c3ccc(C)cc3)c(=O)c3cc4c(cc32)OCO4)c1,-29.9*,u,11.2%
CCONC(=O)c1ccc2c(c1)NC(=O)CS2,x,i,x
COCCC1CN(Cc2nc(-c3cccc(C(F)(F)F)c3)oc2C)CCO1 (configuration not stated),-5.9,i,x
Cc1ccc(C(=O)Nc2ccc(CN3CCN(C)CC3)c(C(F)(F)F)c2)cc1C#Cc1cnc2[nH]ncc2c1,-60.6*,x,7.31µM*
O=[N+]([O-])c1ccc(CNc2nc(NCc3cccc(C(F)(F)F)c3)nc3nc[nH]c23)cc1,-75.1*,x,1.64µM*!
O=C(CC1C(=O)NCCN1Cc1ccccc1)NC1C2CC3CC(C2)CC1C3 (configuration not stated),19.5,i,x
CC1(COCC2CC2)COc2ccc(C(=O)Nc3ccc4[nH]ccc4c3)cc2N1 (configuration not stated),-12.5,i,x
CCCCOC(=O)/C(C#N)=C/c1ccc(-c2ccc(Br)cc2)o1,-30.7*,i,9.4%
Cc1oc2ncn(CC(C)C)c(=O)c2c1C(=O)NCCCN(Cc1ccccc1)C(C)C,-28.9*,i,-2.9%
Cc1ccc(NC(=O)c2cc(-c3ccc[nH]3)n[nH]2)cc1,3.5,i,-19.7%
Cc1nc(-c2cccc(Cl)c2)n(CC(=O)Nc2ccc(F)cc2)c(=O)c1CCO,0.2,i,x
SMILES,IP6K1 inh,KDM5B inhibitor,IP6K1 inh cnf
COc1ccc(-c2c(-c3cc(C(=O)O)ccn3)ncn2C)cc1,-34.7*,x,u
O=C(NCCc1ccccc1)C1CCN(c2ccnc3ccnn23)CC1,16.1,x,x
NC(=O)NC1N=C([O][Al])NC1=O (configuration not stated),-30.6*,x,2.2%
CCCCn1c(=O)c(C(=O)NCC2CCCCC2)nc2cccnc21,14.5,x,x
CN(C)C(CNC(=O)CCc1ncc(-c2ccc(F)cc2)o1)c1ccco1 (configuration not stated),x,i,x
C[S+](=O)([O-])c1cccc(-c2nnc3ccc(C(=O)N4CCOCC4)cn23)c1,2.6,x,x
COCC(=O)N1CCCC(C(=O)N2CCC(N3CCOCC3=O)CC2)C1 (configuration not stated),10.7,x,x
COc1cc(C(=O)O)ccc1NC(=O)C1NC(CC(C)(C)C)C(C#N)(c2ccc(Cl)cc2F)C1c1cccc(Cl)c1F (configuration not stated),-7.6,x,x
O=C(Nc1ccccc1F)N1CCN(c2ccc3nnc(C4CC4)n3n2)CC1,12.8,x,x
CN(C)C(=O)c1ccc2nnc(-c3ccc(Cl)cc3)n2c1,4.4,x,x
CCc1ccc(S(=O)(=O)c2cnc(SCC(=O)Nc3ccc(OC)cc3OC)[nH]c2=O)cc1,-28.2*,u,u
COc1ccccc1-c1ccc(C(=O)N2CCC(N[S+](=O)([O-])c3cccs3)CC2)cc1,3.9,x,x
CCOC(=O)[C@@H]1CN(C(=O)c2cccc(OC)c2)[C@H]2c3ccccc3O[C@@H]12,0.5,x,x
N#Cc1cccc(-c2c(C(=O)N3CCCCC3)nc3sccn23)c1,19.7,x,x
C[C@]12CC[C@H](O)CC1=CCC1C2CC[C@]2(C)C(n3cnc4ccccc43)=CCC12 (some centres not stated),-25.8*,x,u
COCCn1ncc(N2CCC(C(=O)NCc3nc4ccccc4n3C)C2)cc1=O (configuration not stated),-3.3,i,x
CN(C)CC(=O)N1Cc2ccccc2CC2(CCN(CC3CCNCC3)C2)C1 (configuration not stated),-26.8*,i,u
CC1CCN(S(=O)(=O)N2CC=C(c3c[nH]c4ccccc34)CC2)CC1,x,i,x
COc1ccccc1-c1cnc(Nc2ccccc2)c2c1CCO2,-20.0,u,x
Cc1ccc(NC(=O)CSc2ncc(S(=O)(=O)c3ccc(C(C)C)cc3)c(=O)[nH]2)cc1C,-11.9,u,x
COc1ccc2oc(=O)cc(CN3CCN(c4ccc(F)cc4)CC3)c2c1,-25.2*,i,-21.0%
CCn1cc2c3c(cccc31)CN(C(=O)COc1ccc(F)cc1)CC2,25.9,u,x
COc1ccc(C(=O)N2CCN(c3nccc(Nc4ccccc4OC)n3)CC2)cc1,6.4,x,x
O=C1C(SCCO)=C(SCCO)C(=O)c2ccccc21,x,x,10.3µM*
COc1ccc(CN2Cc3cc(NC(=O)c4ccc(F)cc4)ccc3OC(C)C2=O)c(OC)c1 (configuration not stated),-7.0,u,x
SMILES,IP6K1 inh,KDM5B inhibitor,IP6K1 inh cnf
CCOC(=O)CN([C@@H]1C[C@@H]2CO[C@H](C(C)C)C[C@@H]2C1)[S+](=O)([O-])c1cccs1,-4.1,x,x
Cc1ccc(Nc2ccnc(N3CCC(N[S+](=O)([O-])c4cccs4)CC3)n2)cc1,-15.1,x,x
Cc1ccc(C(=O)Nc2ccc3oc(-c4cccnc4)nc3c2)c(Cl)c1,-29.8*,u,u
CC(C)c1ccc(-c2cc(=O)c3ccccc3o2)cc1,-77.9*,x,3.26µM*
COc1ccc(Cc2nc3nccc(-c4ccc(F)cc4)n3n2)cc1,-5.3,i,x
O=C(c1nc2cccnc2n(Cc2ccccc2)c1=O)N1CCC(c2ccccc2)CC1,9.0,x,x
O=C(CNC(=O)c1ccc(-c2cccc(C(F)(F)F)c2)cc1)NC1CCCC1,-8.5,x,x
COc1cc(O)c2c(c1)/C=C/C[C@H](O)[C@H](O)C(=O)/C=C\C[C@H](C)OC2=O,-30.1*,x,u
Cn1ncc2c(NCc3cccc(Cl)c3)ncnc21,-3.8,i,x
CC[C@@H]1C(=O)N(C)c2cnc(Nc3ccc(C(=O)NC4CCN(C)CC4)cc3OC)nc2N1C1CCCC1,x,x,17.6%
CCN1CCN(Cc2ccc(NC(=O)c3ccc(C)c(/C=C/c4cnc5[nH]ccc5c4OC)c3)cc2C(F)(F)F)CC1,-39.3*,x,4.61µM*
COc1ccc(-c2nc(C)nc3c2CN(C(=O)Nc2ccc(Cl)cc2)CC3)cc1,-4.9,x,x
Cc1nn(-c2ccccc2)c2c1C(C1CC1)N(C1CN(C(=O)Cc3ccccn3)C1)C2=O (configuration not stated),15.9,x,x
